In PubChem BioAssay (EPA / NIEHS) one finds outcome data, which are given here for 40 compounds.

Inconclusive results are not listed. The source made the active and inactive calls. How the source made its calls: active means hit-call score of the fitted dose curve at least 0.9, where 1 is the maximum; inconclusive means response in the unintended direction; inactive means score below 0.9.

Oxysterols receptor LXR-beta (Homo sapiens), sequence (P55055 whole entry, looked up, the tested form may be a part): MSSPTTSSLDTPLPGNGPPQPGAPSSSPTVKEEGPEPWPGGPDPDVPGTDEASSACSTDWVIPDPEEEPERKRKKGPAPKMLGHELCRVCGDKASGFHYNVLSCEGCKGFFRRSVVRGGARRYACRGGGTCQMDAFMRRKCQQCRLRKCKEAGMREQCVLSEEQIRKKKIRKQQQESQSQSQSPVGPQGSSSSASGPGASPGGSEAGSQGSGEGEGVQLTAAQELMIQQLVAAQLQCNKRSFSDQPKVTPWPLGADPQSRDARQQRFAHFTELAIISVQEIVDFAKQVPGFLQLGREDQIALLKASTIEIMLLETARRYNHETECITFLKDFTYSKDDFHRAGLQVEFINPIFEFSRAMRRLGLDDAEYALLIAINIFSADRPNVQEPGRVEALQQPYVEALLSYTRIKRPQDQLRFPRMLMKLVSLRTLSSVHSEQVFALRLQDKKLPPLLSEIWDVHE

This test concerns the target Oxysterols receptor LXR-beta (Homo sapiens) (UniProt P55055). Kind of test: ATG_LXRb_TRANS: Attagene TRANS-FACTORIAL HepG2 Assay for human Liver X Receptor beta (LXRb) (AID 2282981). The conditions noted are these: HepG2 Attagene TRANS GAL4-LXRb reporter, mRNA. The method, then: ATG_TRANS is a cell-based, multiplexed-readout assay that uses HepG2, a human liver cell line, with measurements taken at 24 hours after chemical dosing in a 24-well plate.ATG_LXRb_TRANS is one of 30 assay component(s) measured or calculated from the ATG_TRANS assay. It is designed to make measurements of mRNA induction, a form of inducible reporter, as detected with fluorescence intensity signals by Reverse transcription polymerase chain reaction (RT-PCR) and Capillary electrophoresis technology.Data from the assay component ATG_LXRb_TRANS was analyzed into 1 assay endpoint. This assay endpoint, ATG_LXRb_TRANS, was analyzed in the positive analysis fitting direction relative to DMSO as the negative control and baseline of activity. Using a type of inducible reporter, measures of mRNA for gain-of-signal activity can be used to understand the reporter gene at the transcription factor-level as they relate to the gene NR1H2. Furthermore, this assay endpoint can be referred to as a primary readout, because this assay has produced multiple assay endpoints where this one serves a reporter gene function. To generalize the intended target to other relatable targets, this assay endpoint is annotated to the nuclear receptor intended target family, where the subfamily is non-steroidal.
Human liver HepG2 cells are transiently transfected with multiple reporter transcription units (MRTUs) in 6-well plates using FuGene 6 reagent (Roche; 3 ml FuGene/1 mg DNA). The MRTU constructs are regulated by a cis-regulating element (promoter). […] A major difference between the CIS and TRANS system is that in CIS activities of endogenous TFs are measured, whereas the TRANS assay evaluates changes in activities of exogenous, chimeric NR-Gal4 proteins. […] At the end of 24 hour incubation, total RNA was isolated using TriZol reagent (Invitrogen). The isolated RNA is then reverse-transcribed using oligo(dT) primer and Mo-MLV reverse transcriptase (Invitrogen) with DNAse I (Ambion) treatment for 30 min. The one-tenth of the produced cDNA was amplified by PCR using Taq DNA polymerase (Invitrogen) and two reporter sequence-specific primers. The PCR products were fluorescently labeled by primer extension with 6-arboxyfluorescein (6-FAM) 5'-labeled reporter sequence-specific primer (2 min at 95 C, 20 s at 68 C and 10 min at 72 C) and these products were digested with 5U of HpaI (New England Biolabs) for 2h at 37 C. The fragments were purified using Qiaquick PCR columns (Qiagen), analyzed on an ABI 3130xL genetic analyzer (Applied Biosystems) with peak positions identified by using a set of X-rhodamine (ROX)-labeled MapMarker1000 molecular weight standards (BioVentures). The raw capillary electrophoresis data was processed using Attagraph software (Attagene).
`CCCCCCC1CCC(=O)O1` (stereo not given): the outcome was inactive. Consider `CN1CCCC1`, for which the result was inactive. For the compound `CCCOCCC`, the compound was classed as inactive. The same measure for `COC(=O)CCSCCC(=O)OC`: “inactive”. The same measure for `CC1=CCCC(C)(C)C12CCC(C)O2` (stereo not given): “inactive”; for `Cc1cccnc1`: “inactive”.

Take `CCCC[N+]1(C)CCCC1`: the compound was called inactive. Take `[O-][n+]1ccc(Cl)cc1`: the compound was classed as inactive. Then `O=C(O)Cc1c[nH]c2ccccc12`, with “inactive”; and `Cc1cc(C)c(S(=O)(=O)O)cc1N=Nc1cc(S(=O)(=O)O)c2ccccc2c1O`, with “inactive”.

Regarding `CCC(=O)OCc1ccc(OC)cc1`, the call was inactive.

With `Cc1cc(O)cc(C)c1Cl`, the call was inactive. Then `CCO[Si](CCCN)(OCC)OCC`, with “inactive”; and `CNC(=C[N+](=O)[O-])NCCSCc1csc(CN(C)C)n1`, with “inactive”. The same measure for `CC(C)n1c(/C=C/[C@@H](O)C[C@@H](O)CC(=O)O)c(-c2ccc(F)cc2)c2ccccc21`: “inactive”; for `CC(C)(C)NC(=O)[C@@H]1CN(Cc2cccnc2)CCN1C[C@@H](O)C[C@@H](Cc1ccccc1)C(=O)N[C@H]1c2ccccc2C[C@H]1O`: “inactive”. Then `NC(N)=Nc1nc(CSCCC(N)=NS(N)(=O)=O)cs1`, with “inactive”; and `COc1cccc(OC)c1C(=O)O`, with “inactive”; and `CN(C)N=Nc1ccccc1`, with “inactive”. As to `CN(C)CCC(c1ccc(Cl)cc1)c1ccccn1` (stereo not given), the compound was classed as inactive. For `CC1=C(CC=O)C(C)(C)CCC1`, the outcome was inactive. With `OCCOCCOCCOCCOCCO`, the outcome was inactive. The same measure for `C=C(C)C(=O)OCC1CCCO1` (stereo not given): “inactive”. Then `CC(C)=CCOC(=O)c1ccccc1`, with “inactive”. As to `CCCCNC(N)=O`, the result was inactive. The same measure for `CCC(C)=NO`: “inactive”. Then `CCCc1c(OCCCCc2nn[nH]n2)ccc(C(C)=O)c1O`, with “inactive”; and `Cc1ccnc(N)c1`, with “inactive”; and `CCCN[C@H]1CCc2nc(N)sc2C1`, with “inactive”. Turning to `CN(C)c1ccc(C(c2ccccc2)c2ccc(N(C)C)cc2)cc1`, the compound was called inactive.

As to `CC/C=C\CC/C=C/C(OCC)OCC`, the compound was called inactive. The same measure for `O=C1NC(=O)C2CC=CCC12` (stereo not given): “inactive”; for `OCCc1ccccn1`: “inactive”; for `C=C1CC[C@H]2C[C@@H]1C2(C)C`: “inactive”. On to `CN(C)Cc1cc(C(C)(C)C)c(O)c(C(C)(C)C)c1`, for which the compound was called inactive. Regarding `CCCCCC[C@@H](O)C/C=C\CCCCCCCC(=O)O`, the call was inactive.

`CCCCCCCC#N`: the compound was classed as inactive. Then `CC(=O)c1nccs1`, with “inactive”; and `O=C1CCCCCCCCCCCCCC1`, with “inactive”; and `NCc1ccccc1`, with “inactive”.
